# In PubChem BioAssay (NCI):
# The panel holds about 83,000 compounds, 20% with a hit somewhere; the sample as a whole holds those more often.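 Cell lines were cultured in 96-well plates, exposed to a single compound concentration, and assessed for percent growth 48 hours later.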 Unmarked numbers belong to inactive results. Activity calls are given as the source filed them. The calls were made as follows: active = growth percent below 10; inactive = the rest.
# Tested on: HL-60(TB) leukemia
# Test: NCI-60 one-dose screen, 48 h (100 = growth as untreated, 0 = no growth, -100 = all killed)
# Conditions: 10 µM unless noted
row,SMILES,growth
1,CC(=O)OC[C@H]1OC(Sc2sc(C(=O)c3ccc(Cl)cc3)c(N)c2-c2nc3ccccc3s2)[C@H](OC(C)=O)[C@@H](OC(C)=O)[C@@H]1OC(C)=O (stereo not given in full),108%
2,COc1ccc(-c2n/c(=C\c3c(O)[nH]c4ccc(OC)cc34)cc3c2=Nc2ccccc2-3)cc1,81%
3,N#Cc1c(N)sc(=S)c2c1CCCC2,97.6%
4,CN(C)CCNC(=O)c1cccn2c(=O)c3cc4ccccc4cc3nc12,-38.5% (active)
5,COc1ccc(-c2cc(Cc3cccs3)c(=O)n(Cn3ccc4ccccc43)n2)cc1,98.4%
6,O=C(Nc1nc(Cl)nc(Nc2ccc(N3CCOCC3=O)cc2)n1)c1ccc(Cl)s1,68.7%
7,c1ccc(Cn2cc3c(c2)-c2nc(Nc4ccccc4)ncc2CC3)cc1,79.4% [100 µM]
8,Cc1ccc(NC(=O)N/C(N)=N/c2nc(=O)c3ccccc3s2)cc1,33.7%
9,C#CC(O)c1ccccc1 (stereo not given),108%
10,CC(C)c1ccc(C(=O)Nc2sc3c(c2C(N)=O)CCC(=O)C3)cc1,-11.5% (active)
11,CNc1ncc(-c2ccc(C(F)(F)F)cc2)c(NC2CCCCCC2)n1,57%
12,Nn1c(=O)c(=O)[nH]c2c(cnn2-c2ccccc2)c1=O,98.6%
13,Nc1c(C(=O)Nc2ccccn2)sc2nc3c(cc12)CCCC3,5.35% (active)
14,Cc1ccc([N+](=O)[O-])c(C)n1,115%
15,NCCCNc1nc2ccccc2c2c(=O)c3cc(OC(F)(F)F)ccc3sc12,-41.5% (active)
16,CCN(CC)CCn1c2ccc(OC)cc2c2sc3cc(OC)ccc3c(=O)c21,7.58% (active)
17,CCCCCCCCCCCCCCCC1=NCCN1,-15.6% (active)
18,C=C(C)[C@@H]1CC[C@]2(C(=O)N3CCN(C)CC3)CC[C@]3(C)[C@H](CC[C@@H]4[C@@]5(C)CC[C@H](O)C(C)(C)[C@@H]5CC[C@]43C)[C@@H]12,-52.6% (active)
19,COC(=O)c1cnc2c(c1)Oc1ccc(Cl)cc1-c1cc(C)nn1-2,95.9%
20,CC(CN1CCN(CC(C)Nc2ccnc3cc(Cl)ccc23)CC1)Nc1ccnc2cc(Cl)ccc12 (stereo not given),19.8%

row,SMILES,growth
1,COC(=O)C(CCC(=O)CCl)N1C(=O)c2ccccc2C1=O (stereo not given),84.5%
2,Cc1ccc(NC(=O)Nc2cccnc2)cc1NC(=O)Nc1cccnc1,71.1%
3,CC(C)n1cc2c(N)ncnc2n1,101%
4,C=C1C(=O)O[C@H]2[C@H]1CC/C(Cn1cc(-c3ccsc3)nn1)=C\CC[C@@]1(C)O[C@@H]21,-23.5% (active)
5,CSc1ncccc1C(=O)OCC(=O)Nc1oc(C)c2c(C)n[nH]c(=O)c12,98.2%
6,COc1cc(C)ccc1C(=O)c1ccc(C)cc1OC,8.59% (active)
7,O=C1Cc2cc(O)ccc2O1,100%
8,COc1ccc(CN2c3ccccc3Oc3ccccc32)cc1O,15.6%
9,Cc1cc(-c2cc(C)c(O)c(C)c2)cc(C)c1O,63.6%
10,CCCCCCCCCCCCCCCCCCNC(=O)[C@H]1CSC(c2ccc(OC)c(F)c2)N1 (stereo not given in full),-60.3% (active)
11,CN1CCN(c2ccc(NC3=C(Cl)C(=O)c4ncccc4C3=O)cc2C(F)(F)F)CC1,-16.2% (active)
12,Cc1cc(O)cc(O)c1N=NC1=NCCS1,105%
13,CC(=O)C(=Cc1ccc(C=C(C(C)=O)C(C)=O)cc1)C(C)=O,7.08% (active)
14,CC1(C)C2=C(C(=O)N1Cc1ccccc1)C(c1ccco1)N(C(=O)C1CCC1)CCN2 (stereo not given),99.1%
15,CCOC(=O)C/C(=N\Nc1cc(=O)[nH]c2ccc(C)cc12)C(=O)OCC,92%
16,Clc1ccc(-c2cn(-c3ccccc3)c(-c3ccccc3)n2)c(Cl)c1,52.1%
17,O=C(N/N=C/c1ccc([N+](=O)[O-])cc1)c1ccccc1Nc1cccc(C(F)(F)F)c1,108%
18,COc1ccc(-c2nn(-c3cccc(Cl)c3)cc2-c2nc(N)[nH]c(=O)c2C#N)cc1,78.7%
19,COc1cccc(-c2nn(-c3ccccc3)cc2-c2ccnc(NCCNC(=O)Nc3ccccc3)c2)c1,19.9%
20,COc1ccc(-c2cn(Cc3cc4ccccc4s3)nn2)cc1OCCN1CCCCC1,77%
